Experimental data reported in article PMC4336329 (PLoS ONE, 2015).
About 14,000 (4.5%) of roughly 310,000 compounds showed an effect of 50% or more. Effects have a minus sign here. For the sample, strong results were picked, then their nearest neighbours and some compounds at random.

Molecular target: human ether-à-go-go-related gene (hERG) potassium channel (human, UniProt Q12809)
Test: primary screen, population patch clamp on CHO cells stably expressing hERG; higher = less effect of the substance
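Note: peak tail current of the secondary pulse compared with the same well before compound.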

Sequence of human ether-à-go-go-related gene (hERG) potassium channel (Q12809 whole entry, looked up): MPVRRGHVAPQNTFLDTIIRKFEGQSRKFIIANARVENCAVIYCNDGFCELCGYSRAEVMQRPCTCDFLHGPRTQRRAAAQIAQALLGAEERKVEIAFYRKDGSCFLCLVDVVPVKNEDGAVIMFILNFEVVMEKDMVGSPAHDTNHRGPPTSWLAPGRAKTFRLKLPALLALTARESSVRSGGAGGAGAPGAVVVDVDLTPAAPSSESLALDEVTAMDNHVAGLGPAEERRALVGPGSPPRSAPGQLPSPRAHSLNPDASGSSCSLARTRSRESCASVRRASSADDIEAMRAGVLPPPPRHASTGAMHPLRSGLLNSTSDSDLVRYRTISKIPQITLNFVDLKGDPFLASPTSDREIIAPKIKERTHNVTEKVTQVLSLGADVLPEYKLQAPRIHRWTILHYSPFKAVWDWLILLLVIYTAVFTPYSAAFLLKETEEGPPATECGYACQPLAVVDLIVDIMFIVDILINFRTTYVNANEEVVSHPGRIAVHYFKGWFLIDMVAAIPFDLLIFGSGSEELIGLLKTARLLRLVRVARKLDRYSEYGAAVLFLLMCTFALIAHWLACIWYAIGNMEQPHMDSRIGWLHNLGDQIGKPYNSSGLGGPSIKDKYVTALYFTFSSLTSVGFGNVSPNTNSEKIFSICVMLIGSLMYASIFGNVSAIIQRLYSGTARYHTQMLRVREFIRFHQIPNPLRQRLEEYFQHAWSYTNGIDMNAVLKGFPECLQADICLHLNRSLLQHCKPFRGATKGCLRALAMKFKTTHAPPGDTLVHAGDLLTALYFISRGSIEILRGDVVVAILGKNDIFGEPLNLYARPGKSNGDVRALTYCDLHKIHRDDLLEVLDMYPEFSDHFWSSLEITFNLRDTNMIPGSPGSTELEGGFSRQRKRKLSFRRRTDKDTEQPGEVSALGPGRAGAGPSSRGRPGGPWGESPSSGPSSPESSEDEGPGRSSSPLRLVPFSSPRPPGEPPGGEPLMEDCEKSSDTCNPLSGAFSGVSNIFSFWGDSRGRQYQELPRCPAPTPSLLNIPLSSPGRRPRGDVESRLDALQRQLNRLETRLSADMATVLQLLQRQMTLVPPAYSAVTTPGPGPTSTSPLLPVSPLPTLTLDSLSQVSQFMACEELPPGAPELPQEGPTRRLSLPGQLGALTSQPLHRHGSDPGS

SMILES	hERG current change (%, negative = inhibition) at 10uM [%]
Cc1ccc([N+](=O)[O-])c(OCCN2CCCCCC2)c1.O=C(O)C(=O)O	-34
COc1ccc(-c2cc(N)n(CCC#N)n2)c(OC)c1	4.12
COc1ccc(CCN2CC(C(=O)N(C)Cc3ccccc3OC)CCC2=O)cc1 (stereo not drawn)	-29.4
Cc1ccccc1C1c2[nH]c3ccccc3c2C[C@H]2C(=O)N(c3ccccc3C(=O)NCCCN3CCOCC3)C(=O)N12 (stereo partly drawn)	-21.3
Cc1c(C(=O)O)oc2c1C(O)CCC2 (stereo not drawn)	0.768
O=C(OCCNc1ccc(C(F)(F)F)cc1[N+](=O)[O-])c1cc2ccccc2oc1=O	4.72
CCOc1ccc2nc(NC(=S)N(C)C)sc2c1	13
COc1ccc(CNC(=O)COC(=O)c2ccc(C)c(S(=O)(=O)N3CCOCC3)c2)cc1OC	6.13
COC(=O)[C@@]1(Cc2ccc(F)cc2)[C@H]2c3cc(C(=O)N4CCCC4)n(CCO)c3C[C@H]2CN1C(=O)c1ccccc1	-51.4
CCCCOc1ccc(CN(CCO)CCO)cc1[N+](=O)[O-].Cl	-22
CC(=O)Nc1ccc(NC(=O)COc2ncnc3ccccc23)cc1	-7.63
CSc1ncc(CN2CCN(C3CCCCC3)C(CCO)C2)cn1 (stereo not drawn)	-16.9
CCc1ccc(NC(=O)COn2nnc3ccc(S(=O)(=O)N(C)C)cc32)cc1	-29.1
O=P1(O)C=C(c2ccccc2)OC(c2ccccc2)=C1	23.9
O=S(=O)(c1ccc(Oc2ncnc3scc(-c4ccccc4)c23)cc1)N1CCOCC1	-0.503
CC(NC(=O)c1ccc(OC2CCN(Cc3ccccn3)CC2)cc1)c1ccccc1 (stereo not drawn)	-20.3
COC(=O)c1ccc(-c2c(-c3ccccc3)ncc3cc(F)ccc23)cc1	7.97
O=C(O)CCCCCN1C(=O)/C(=C\c2ccc(-c3ccc(Cl)cc3)o2)SC1=S	18
COc1cc2c(cc1OC)CN(C(=O)c1ccc(OC)c([N+](=O)[O-])c1)CC2	4.43
CN(C(=O)COC(=O)c1ccccc1Nc1ccccc1)C1CCS(=O)(=O)C1 (stereo not drawn)	-41.4
Cc1ccc(NC(=S)NC(=O)/C=C/c2ccco2)c(O)c1	2.91

SMILES	hERG current change (%, negative = inhibition) at 10uM [%]
COc1ccc(C2CC(c3ccc(Br)cc3)=NN2C(=O)CN2CCCC2)cc1 (stereo not drawn)	-68.1
O=C1Nc2ncccc2OC1CCCl (stereo not drawn)	6.83
Cc1cccc(OCC(=O)N2CCN(Cc3ccc([N+](=O)[O-])cc3)CC2)c1.O=C(O)C(=O)O	-73
O=C(/C=C/c1ccco1)NC1CCCC1	17.4
Cc1ccc2nc(-c3cccc(NC(=O)c4ccco4)c3)[nH]c2c1	-30.7
CC(=O)Nc1cc(C(=O)NCc2ccco2)ccc1Sc1ccc(Cl)cc1	-35.6
CCC(Cc1ccccc1)NC(=O)CCc1ccccc1 (stereo not drawn)	13.5
CC(C)Oc1ccc(OCCCN2CCCCCC2)cc1.O=C(O)C(=O)O	-54.8
CCOc1ccc(-c2nnc(SCC(=O)N3CCOCC3)o2)cc1	2.8
COc1ccccc1Nc1nc(N)nc(CN(C)C2CCCCC2)n1	-35.8
CC1Cc2ccccc2N1C(=O)COC(=O)C1=COCCO1 (stereo not drawn)	-7.1
CCC(C)(C)n1nnnc1C(c1ccc2ncccc2c1)N1CCN2CCCC2C1 (stereo not drawn)	-10.8
CC(Sc1nc(-c2ccccc2)cc(C(F)(F)F)n1)C(=O)NCc1ccco1 (stereo not drawn)	10.2
Cc1ccc(-c2ccc(=O)n(CC(=O)NCCCN3CCCCC3C)n2)cc1 (stereo not drawn)	-10.3
CS(=O)(=O)Nc1ccc(C(=O)N2CCN(c3ccccc3F)CC2)cc1	-68.1
COC(=O)c1ccc(Cn2c(CN3CCOCC3)nc3ccccc3c2=O)o1	-5.56
O=C(CCCN1C(=O)CSc2ncccc21)N1CCN(c2cccc(C(F)(F)F)c2)CC1	-56.5
COC(=O)Cc1coc2cc(OC)ccc12	11.9
CCc1ccccc1NC(=O)N1C2CCCC1CC(NC(C)=O)C2 (stereo not drawn)	21.4
C=C(C)COc1ccc(-c2[nH]ncc2Oc2ccccc2OCC)c(O)c1	4.65
O=C(CCNC(=O)c1ccc([N+](=O)[O-])cc1)Nc1ccccc1N1CCOCC1	-64.3
